Bioassay records: PubChem, National Center for Advancing Translational Sciences (NCATS)
A selection: hits, their analogues and other compounds. The true share with any hit is near 12%.
HP1b binding inh = HTS for Inhibitors of HP1-beta Chromodomain Interactions with Methylated Histone Tails; Chromobox protein homolog 1 (Homo sapiens), P83916; AlphaScreen HP1-beta / biotin-H3K9me3 peptide binding; Potency, µM (highest dose often 114 µM), actives largely listed as inhibitors; 390,000 compounds, 0.56% hits; AID 540317, 2011; also: nearly all actives have a fitted effect of over 70% in size
Target sequence (P83916 whole entry, looked up): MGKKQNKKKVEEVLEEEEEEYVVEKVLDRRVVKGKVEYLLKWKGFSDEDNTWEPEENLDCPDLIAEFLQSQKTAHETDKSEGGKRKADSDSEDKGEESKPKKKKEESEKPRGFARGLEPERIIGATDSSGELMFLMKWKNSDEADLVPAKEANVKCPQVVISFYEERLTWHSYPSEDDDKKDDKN
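Compound inhibition of the preformed complex between 50 nM HP1-beta and 50 nM biotinylated H3K9me3 peptide was read by AlphaScreen. Buffer was PBS pH 7.4 with 0.01% Tween-20. Incubations ran 30 min at room temperature, with 10 ug/mL donor/acceptor beads.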
BAZ2B inh = qHTS Assay for Inhibitors of BAZ2B; AlphaScreen BAZ2B-H3K14Ac peptide displacement; AID 504333, 2011; Potency, µM (highest dose often 114 µM), actives largely listed as inhibitors; 360,000 compounds, 4.4% hits; also: nearly all actives have a fitted effect of over 60% in size
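Complex of BAZ2B and biotin-H3K14Ac (50 nM apiece) forms over 30 min at RT, then faces library compounds up to 110 uM for another 30 min; AlphaScreen beads added, 20 min dark incubation, luminescence read.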
Sfp PPTase inh = qHTS Assay for Inhibitors of Bacillus subtilis Sfp phosphopantetheinyl transferase (PPTase); Biochemical Sfp PPTase activity, qHTS; Potency, µM, most hits filed as inhibitors; 310,000 compounds, 3.5% hits;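 also: the enzyme is Sfp with the accession as filed and its product quenches rhodamine fluorescence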
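Reaction rates are the 30-min fluorescence difference (ex 525, em 598 nm) in wells containing 15 nM Sfp, 5 uM rhodamine-CoA and 12.5 uM BHQ-2-YbbR at pH 7.6 with 10 mM MgCl2.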
G9a inh = qHTS Assay for Inhibitors of Histone Lysine Methyltransferase G9a; Histone-lysine N-methyltransferase EHMT2 (Homo sapiens), Q96KQ7; AID 504332, 2011; 350,000 compounds, 8.8% hits; Potency, µM (doses to about 102 µM), hits mostly inhibitors; G9a H3K9 monomethylation, AlphaScreen, 2 h; also: nearly all actives have a fitted effect of over 75% in size
Target sequence (Q96KQ7 913-1193 limits assumed): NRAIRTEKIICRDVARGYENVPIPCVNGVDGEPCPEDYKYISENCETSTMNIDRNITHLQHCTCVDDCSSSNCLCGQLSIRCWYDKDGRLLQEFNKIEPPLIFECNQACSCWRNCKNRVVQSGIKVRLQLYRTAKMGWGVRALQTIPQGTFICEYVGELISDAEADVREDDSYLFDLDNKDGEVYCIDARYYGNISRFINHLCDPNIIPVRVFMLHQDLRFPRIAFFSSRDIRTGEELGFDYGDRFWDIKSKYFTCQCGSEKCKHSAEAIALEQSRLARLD
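AlphaScreen detection with an anti-monomethyl H3K9 antibody quantified product after a 2 h room-temperature reaction containing 500 nM biotinylated H3K9 peptide, 20 µM SAM and 20 nM enzyme, which had been preincubated 15 min with compound.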
JMJD2A Tudor inh = qHTS Assay for Inhibitors of JMJD2A-Tudor Domain; 390,000 compounds, 4.4% hits; AID 504339, 2011; AlphaScreen JMJD2A-Tudor / H3K4me3 peptide binding; Lysine-specific demethylase 4A (Homo sapiens), O75164; Potency, µM (top dose mostly 114 µM), usual class: inhibitors; also: nearly all actives have a fitted effect of over 50% in size
Of the large screens only hits and unclear results are named; the others gave an inactive call; ! = repeats disagree. Calls follow the shape of the dose curve; as a rule, active = well fitted curve in the direction sought with a large enough effect; inconclusive = small, poorly fitted or top-dose-only effect, or another doubt; inactive = no such curve, though single readings can be large; an effect the other way counts as inactive or inconclusive.

O=Cc1cccn1-c1ccccc1	none
COc1ccc(N2CCN(CC(=O)NC(=O)NC(C)(C)C)CC2)cc1	G9a inh 79.4µM
CCN(CC)C(=N)/C(C#N)=N/Nc1ccccc1	HP1b binding inh inconclusive, JMJD2A Tudor inh 79.4µM (no result: G9a inh)
Cc1cc(C)c2nc(-c3ccccn3)cc(C(=O)Nc3ccc(S(=O)(=O)Nc4cc(C)on4)cc3)c2c1	BAZ2B inh 50.1µM, Sfp PPTase inh inconclusive, JMJD2A Tudor inh 50.1µM
Cc1cc(/C=C(/C#N)c2nc3ccccc3[nH]2)c(C)n1-c1cc(C(=O)O)cc(C(=O)O)c1	HP1b binding inh inconclusive, BAZ2B inh 40µM, G9a inh 13µM, JMJD2A Tudor inh 25µM
O=C(c1cccn1-c1nnc(N2CCCC2)s1)N1CCN(c2ccc(F)cc2)CC1	none (no result: Sfp PPTase inh)
C=CCOc1ccc(/C=N/Nc2ccccn2)cc1OC	Sfp PPTase inh inconclusive
COc1ccc(C(=O)N(Cc2ccco2)Cc2ccccc2F)cc1Cl	none (no result: Sfp PPTase inh)
CCOc1ccc(/C=N/Nc2ccccn2)cc1OC	Sfp PPTase inh 56.2µM, JMJD2A Tudor inh inconclusive (no result: BAZ2B inh)
O=C(NCCc1ccccc1)c1noc2c1CCc1ccccc1-2	none (no result: G9a inh)
COc1cc(-c2n[nH]c(=S)n2-c2ccc(C)cc2)cc(OC)c1OC	BAZ2B inh 50.1µM, JMJD2A Tudor inh 5.01µM (no result: G9a inh)
Oc1c(C(c2ccco2)N2CCN(C(c3ccccc3)c3ccccc3)CC2)sc2ncnn12 (centres undefined)	BAZ2B inh inconclusive, Sfp PPTase inh 50µM, G9a inh 18µM, JMJD2A Tudor inh inconclusive
Cc1cc2nc3c(=O)n(C4CCCCC4)c(=O)[nH]c3nc2cc1N	G9a inh 1.3µM
C=CCc1ccc(OCC(O)CN2CCc3ccccc3C2)c(OC)c1 (centres undefined)	none (no result: G9a inh)
Cc1nc2c(c(=O)n1Cc1ccccc1Cl)c1nc3ccccc3nc1n2Cc1ccco1	Sfp PPTase inh 2.82µM, G9a inh inconclusive (no result: HP1b binding inh, JMJD2A Tudor inh)
COc1ccc(NS(=O)(=O)c2cccc(-c3n[nH]c(=S)n3Cc3ccccc3)c2)cc1	BAZ2B inh inconclusive, G9a inh 7.1µM
COC(=O)c1ccccc1NC(=O)C1CC(=O)N(c2ccc(C)cc2)C1 (centres undefined)	none
CSCC[C@H](NC(=O)CN)C(=O)N[C@@H](CC(=O)O)C(=O)N[C@@H](CO)C(=O)N[C@@H](CC(C)C)C(=O)N[C@@H](C)C(=O)N[C@@H](Cc1ccccc1)C(=O)N[C@@H](CO)C(=O)NCC(=O)NCC(=O)N[C@@H](CC(C)C)C(N)=O	none (no result: HP1b binding inh, BAZ2B inh, G9a inh, JMJD2A Tudor inh)
CCO[C@@H]1OC(C(=O)N2CCOCC2)=C[C@H](C2CCCCC2)[C@H]1CCCO	none
COc1cc(N/N=C/c2ccccc2O)ncn1	BAZ2B inh 28.2µM, JMJD2A Tudor inh 44.7µM
COc1ccc(N2CCN(C(=O)CCCNC(=O)Cn3cnc4sc(C)c(C)c4c3=O)CC2)cc1	G9a inh 50.1µM
CS(=O)(=O)N(CC(=O)N1CCN(Cc2ccccc2)CC1)C1CCCCC1	none
Cc1ccc(NC(=O)c2cc(C)nc3ccccc23)cc1	none
O=C(CCNNC(=O)c1ccncc1)NCc1ccccc1	G9a inh 10µM!
COc1ccc(C(=O)NCCn2cc(SCC(=O)NCc3ccco3)c3ccccc32)cc1	Sfp PPTase inh inconclusive, JMJD2A Tudor inh inconclusive
COC(=O)[C@@]1(Cc2ccc(F)cc2)[C@@H]2C(=CC(=O)[C@H]2CC(=O)C(=O)N2CCCC2)CN1C(=O)c1ccccc1	none (no result: HP1b binding inh, BAZ2B inh, G9a inh, JMJD2A Tudor inh)
CCC(c1n[nH]c(=S)n1-c1ccccc1)N(C)C (centres undefined)	G9a inh 8.9µM, JMJD2A Tudor inh 32µM
O=C(O)/C=C/c1cn(-c2ccccc2)nc1-c1cccc([N+](=O)[O-])c1	G9a inh inconclusive
Cc1ccccc1Nc1nnc(-c2ccc(C)c(S(=O)(=O)N3CCN(C)CC3)c2)c2ccccc12	none (no result: Sfp PPTase inh)
CCCCNCCCOc1ccc(C)cc1Br	HP1b binding inh inconclusive, BAZ2B inh 56.2µM, G9a inh 50.1µM, JMJD2A Tudor inh 20µM
Cc1ccc(NCc2cccn2-c2nnc(N3CCC(C(=O)NCCC(C)C)CC3)s2)cc1	none (no result: Sfp PPTase inh)
C=CCn1c(COc2ccc(CC)cc2)nnc1SCC(=O)NC1CCS(=O)(=O)C1 (centres undefined)	none
CCN(CC)C(=O)CC(c1cc(OC)c(OC)c(OC)c1)c1c(OC)cc(OC)c2ccc(=O)oc12 (centres undefined)	none
CN(C)Cc1cc(CN(C)C)c(O)c(CCc2ccccc2)n1	G9a inh 50.1µM
CC(C)(C)c1ccc(C(=O)Nc2ccc(N3CCOCC3)cc2)cc1	none
COCc1cc(C)nc(OCC(=O)N/N=C/c2cc(C)n(-c3c(C)cccc3C)c2C)c1C#N	BAZ2B inh inconclusive, JMJD2A Tudor inh inconclusive
CC1(C)CC(=O)C(C(N)=NC(=O)c2ccc([N+](=O)[O-])cc2)=C(O)C1	G9a inh inconclusive
COc1ccc(OC)c(Cc2nnc(CCC(=O)N3CCCCC3)o2)c1	none (no result: G9a inh)
COc1ccc(-c2nc(N)n[nH]2)cc1OC	BAZ2B inh inconclusive
CSc1ccc(CNC(=O)c2ccc(NC(=O)c3nsc4ccccc34)cc2)cc1	none (no result: Sfp PPTase inh)
CSc1ccc(CN(C)C(=O)c2cc3ccccc3o2)cc1	none
CCOC(=O)C(=O)Nc1nc(-c2ccc3c(c2)CCN3C(=O)C2CC2)c(C)s1	BAZ2B inh inconclusive, G9a inh 50.1µM
C=CCNc1nnc(SC2CC(=O)N(c3ccc(OCCC)cc3)C2=O)s1 (centres undefined)	Sfp PPTase inh 50µM, G9a inh 8.9µM, JMJD2A Tudor inh 35µM
O=C(CNCc1cccc(Cl)c1)N1CCc2ccccc2C1	BAZ2B inh 56µM, G9a inh 14µM, JMJD2A Tudor inh 20µM
O=C1CSC(=S)N1/N=C/c1cccc(C(F)(F)F)c1	G9a inh inconclusive, JMJD2A Tudor inh inconclusive
Cn1cccc1CC(=O)N/N=C\c1c2ccccc2cc2ccccc12	JMJD2A Tudor inh inconclusive
CCOc1cccc(/C=N/NS(=O)(=O)c2ccc(C)c([N+](=O)[O-])c2)c1O	Sfp PPTase inh 56µM, G9a inh inconclusive (no result: BAZ2B inh)
Cc1ccccc1N1CC(C(=O)Nc2ccc(S(=O)(=O)NCC3CCCO3)cc2)CC1=O (centres undefined)	JMJD2A Tudor inh 89µM
Fc1cccc(CNc2ncnc3ccc(-c4cccc(Cl)c4)cc23)c1	none (no result: HP1b binding inh, Sfp PPTase inh, JMJD2A Tudor inh)
O=C1c2ccccc2NC(c2ccco2)N1NS(=O)(=O)c1ccccc1 (centres undefined)	none
O=C(/C=C/c1ccc(Cl)cc1)Nc1nccs1	none
COc1ccc2c(c1)C(=O)[C@@H](OC(=O)N[C@H](C)C1CCCCC1)[C@H](c1ccc(OC)c(Br)c1)O2	none (no result: HP1b binding inh, BAZ2B inh, G9a inh, JMJD2A Tudor inh)
CCN(c1ccc(OC)cc1)S(=O)(=O)c1ccc2c(c1)NC(=O)CS2	none (no result: G9a inh)
CC(=O)N1CCN(C(=S)c2ccc(N(C)C)cc2)CC1	HP1b binding inh inconclusive, Sfp PPTase inh 35µM, G9a inh 7.1µM
COc1cccc(Nc2n[nH]c(=S)s2)c1	HP1b binding inh inconclusive, BAZ2B inh inconclusive, Sfp PPTase inh 50µM, G9a inh 1.4µM, JMJD2A Tudor inh 3.2µM
O=C(C1=C[C@H](c2csc3ccccc23)C[C@H](OCCCCO)O1)N1CCN(Cc2ccccc2)CC1	BAZ2B inh 50.1µM, Sfp PPTase inh inconclusive, G9a inh inconclusive, JMJD2A Tudor inh inconclusive
